This passage reports Potency and outcome results from PubChem BioAssay (Tox21).

The nature of assay [1]: Nuclear factor erythroid 2-related factor 2/antioxidant responsive element (Nrf2/ARE) small molecule agonists: qHTS cell viability counter screen in human keratinocytes (AID 1919968; active means well fitted curve in the direction sought with a large enough effect in the repeat runs; an effect the other way counts as inactive or inconclusive; further: nearly all actives have a fitted effect of over 55% in size; further: potency means the concentration at half of the fitted maximal effect). The essentials:
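Fluorescence read-out from CellTiter-Fluor after 1 h at 37 C. Wells held HaCaT-derived ARE-luciferase reporter cells (1,500/well) treated 23 h with DMSO-dissolved compounds. Run in the same wells as the luciferase agonist read.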
In general terms: Quantitative high-throughput screening tests each substance at several concentrations.

The nature of assay [2]: Nuclear factor erythroid 2-related factor 2/antioxidant responsive element (Nrf2/ARE) small molecule agonists: luciferase reporter gene qHTS assay in human keratinocytes (AID 1919969). Further: nearly all actives have a fitted effect of over 35% in size. On the technique in general: In a reporter assay the amount or activity of a reporter protein is the signal.
Assay [3] deals with KiSS-1 receptor (Homo sapiens) (UniProt Q969F8). Description: Human kisspeptin (KISS1R) small molecule agonists, calcium flux assay in KISS1R-HEK293 cells (AID 1920064; active means well fitted curve in the direction sought with a large enough effect in the repeat runs; an effect the other way counts as inactive or inconclusive). In a few lines: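 Calcium flux read-out: kinetic fluorescence at Ex/Em=480/540, 1 s intervals over 3 min, after pin-tool compound addition to dye-loaded KISS1R-HEK293 cells. Fifteen concentrations, triplicates.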
Chain of KiSS-1 receptor (Homo sapiens) (Q969F8 whole entry, looked up): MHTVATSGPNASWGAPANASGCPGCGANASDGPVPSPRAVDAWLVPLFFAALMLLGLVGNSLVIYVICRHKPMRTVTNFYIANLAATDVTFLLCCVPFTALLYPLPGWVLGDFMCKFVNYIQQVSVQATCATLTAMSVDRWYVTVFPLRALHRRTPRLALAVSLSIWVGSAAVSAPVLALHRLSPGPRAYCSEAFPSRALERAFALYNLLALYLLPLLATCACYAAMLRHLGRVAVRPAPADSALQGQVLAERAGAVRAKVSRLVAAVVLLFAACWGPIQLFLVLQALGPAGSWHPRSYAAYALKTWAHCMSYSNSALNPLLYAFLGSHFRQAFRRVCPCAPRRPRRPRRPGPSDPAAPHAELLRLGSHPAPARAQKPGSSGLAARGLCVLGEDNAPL
For orientation: A change in cytosolic calcium serves as a functional read-out for many receptors and channels.

The nature of assay [4]: G protein-coupled receptor (GPCR) small molecule agonists, calcium flux assay: HEK293 wild type cell line counter screen (AID 1920065). In a few lines:
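Agonist mode; 18 h seeding at 37 C, 1 h dye load at 37 C; compounds pinned from DMSO, ATP as positive control; kinetic fluorescence 480/540 nm, 3 min, 1 s reads; 15 concentrations, triplicate.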

Assay [5] is described as follows: p53 small molecule agonists, cell-based qHTS assay with human liver microsomes (AID 1963577).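 Further: p53 response element beta-lactamase reporter cells with liver microsomes plus NADPH.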 In a few lines:
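16 h, 37 C exposure of p53RE-bla cells to compounds with human liver microsomes and NADPH (0.5 mg/mL final each); detection via LiveBLAzer mixture, 2 h dark at room temperature.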

The nature of assay [6]: p53 small molecule agonists, cell-based qHTS assay with rat liver microsomes (AID 1963578). In a few lines: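 With rat liver microsomes and NADPH present (0.5 mg/mL final each), p53RE-bla cells are treated with compound for 16 h at 37 C. LiveBLAzer detection mixture is then applied for 2 h at room temperature in the dark.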
A short description of assay [7]: p53 small molecule agonists, cell-based qHTS assay with human liver microsomes: qHTS cell viability counter screen (AID 1963579). Further: nearly all actives have a fitted effect of over 45% in size. In a few lines:
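In this multiplexed counter screen, the reporter plates were subsequently treated with CellTiter-Glo so that cell viability, reflected by luminescence, could be recorded for p53RE-bla cells dosed 16 h with compounds under microsomal activation (HLM and NADPH).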

Assay [8] in a line: p53 small molecule agonists, cell-based qHTS assay with rat liver microsomes: qHTS cell viability counter screen (AID 1963580). Further: nearly all actives have a fitted effect of over 45% in size. The essentials:
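After the beta-lactamase ratio was read, CellTiter-Glo was added to the same wells and luminescence measured at 30 min; cells had been treated 16 h at 37 C with compounds, rat liver microsomes and NADPH (0.5 mg/mL final each).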

A short description of assay [9]: p53 small molecule agonists, cell-based qHTS assay: qHTS cell viability counter screen (AID 1963581). Further: nearly all actives have a fitted effect of over 45% in size. The essentials: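 Cytotoxicity read-out: ATP-based luminescence (CellTiter-Glo, 30 min RT) measured in the same wells as the p53 reporter assay, HCT-116 p53RE-bla cells, 16 h compound exposure at 37 C.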
The nature of assay [10]: p53 small molecule agonists, cell-based qHTS assay (AID 1963582; active means well fitted activation curve with a large enough effect in the signal ratio in the repeat runs, not every such curve was filed as active; the % refers to the signal ratio). The essentials:
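Fluorescence intensity read-out of a beta-lactamase reporter under a p53 response element. Cells were exposed to DMSO-dissolved compounds for 16 h at 37 C, then developed with FRET substrate for 2 h at RT.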

The target of assay [11] is 5-hydroxytryptamine receptor 2A (Homo sapiens) (UniProt P28223). The assay can be described thus: 5-hydroxytryptamine receptor 2A (HTR2A) small molecule antagonists, cell-based qHTS assay (AID 1963586). Further: nearly all actives have a fitted effect of over 45% in size. In a few lines: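 CHO cells stably expressing human HTR2A were plated for 18 h at 37 C, then loaded with calcium dye for 1 h. Compounds were preincubated 5 min at room temperature before DOI (4 nM solution) was added. Kinetic fluorescence was read for 3 min.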
Chain of 5-hydroxytryptamine receptor 2A (Homo sapiens) (P28223 whole entry, looked up): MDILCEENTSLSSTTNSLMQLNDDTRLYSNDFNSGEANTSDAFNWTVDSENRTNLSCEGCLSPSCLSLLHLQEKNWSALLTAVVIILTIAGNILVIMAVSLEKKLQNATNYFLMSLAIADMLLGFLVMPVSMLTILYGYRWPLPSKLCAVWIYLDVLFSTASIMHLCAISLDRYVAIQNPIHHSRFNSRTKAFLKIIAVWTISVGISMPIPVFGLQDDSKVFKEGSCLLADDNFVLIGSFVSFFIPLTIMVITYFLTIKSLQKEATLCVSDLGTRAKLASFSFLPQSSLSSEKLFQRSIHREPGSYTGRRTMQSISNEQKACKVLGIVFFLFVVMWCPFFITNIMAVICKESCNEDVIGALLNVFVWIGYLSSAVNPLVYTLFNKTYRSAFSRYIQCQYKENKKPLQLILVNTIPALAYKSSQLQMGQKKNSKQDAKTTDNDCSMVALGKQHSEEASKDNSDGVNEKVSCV

The target is the same in assay [12]. Description: 5-hydroxytryptamine receptor 2A (HTR2A) small molecule agonists, cell-based qHTS assay (AID 1963587). Further: nearly all actives have a fitted effect of over 30% in size. The essentials: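 CHO cells stably expressing human HTR2A, plated 18 h, loaded with calcium dye 1 h at 37 C. Agonist mode: compounds added and intracellular calcium fluorescence recorded kinetically for 2 min at 1 sec intervals.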
The target of assay [13] is Muscarinic acetylcholine receptor M1 (Homo sapiens) (UniProt P11229). The assay can be described thus: Cholinergic receptor muscarinic 1 (CHRM1) small molecule antagonists, cell-based qHTS assay (AID 1963588). Further: nearly all actives have a fitted effect of over 40% in size. The essentials: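 Compounds were tested at 15 concentrations in three independent runs. Dye-loaded CHRM1-CHO cells were exposed 5 min at room temperature before stimulation by acetylcholine added at 50nM. Intracellular calcium was read kinetically on FDSS for 3 min.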
Chain of Muscarinic acetylcholine receptor M1 (Homo sapiens) (P11229 whole entry, looked up): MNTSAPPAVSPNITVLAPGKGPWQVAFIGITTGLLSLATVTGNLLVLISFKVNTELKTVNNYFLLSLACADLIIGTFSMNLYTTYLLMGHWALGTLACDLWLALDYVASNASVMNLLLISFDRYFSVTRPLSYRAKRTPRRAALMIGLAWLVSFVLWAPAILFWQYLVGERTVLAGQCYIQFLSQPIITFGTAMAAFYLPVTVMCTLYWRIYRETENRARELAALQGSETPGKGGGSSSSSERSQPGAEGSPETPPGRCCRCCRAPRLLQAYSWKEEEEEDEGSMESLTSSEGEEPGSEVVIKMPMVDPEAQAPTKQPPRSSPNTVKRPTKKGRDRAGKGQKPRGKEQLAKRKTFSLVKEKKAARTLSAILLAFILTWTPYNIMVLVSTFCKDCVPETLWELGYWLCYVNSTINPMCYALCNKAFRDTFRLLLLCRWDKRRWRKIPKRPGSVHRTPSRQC

Assay [14] has the same target. The assay can be described thus: Cholinergic receptor muscarinic 1 (CHRM1) small molecule agonists, cell-based qHTS assay (AID 1963589). Further: nearly all actives have a fitted effect of over 35% in size. The essentials:
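Calcium flux read-out: kinetic fluorescence at 1 sec intervals after pin-tool compound addition to dye-loaded CHRM1-CHO cells (human M1). Agonist mode; 15 concentrations tested in triplicate independent runs.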

Assay [15] in a line: cAMP Responsive Elements (CRE) small molecule antagonists, cell-based qHTS assay (AID 1963591; active means well fitted inhibition curve with a large enough effect in the signal ratio in the repeat runs, not every such curve was filed as active; the % refers to the signal ratio). In a few lines:
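HEK293T CRE-bla; 18 h preincubation; compound pin-transfer; NKH477 0.25 uM final, 3 h, 37 C; LiveBLAzer FRET substrate 2 h RT.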

Assay [16] has as its target D(2) dopamine receptor (Homo sapiens) (UniProt P14416). Description: Dopamine D2 receptor (DRD2) small molecule agonists, cell-based qHTS assay (AID 1963594). Further: nearly all actives have a fitted effect of over 35% in size. In a few lines: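 HEK293 cells stably expressing human DRD2, pre-treated with PDE inhibitor Ro20-1724 (0.1 mM final) and compound 10 min at room temperature, then stimulated with NKH477 (200nM […]) for 30 min. cAMP read by HTRF (665/620 nm).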

For assay [17] the target is unchanged. Description: Dopamine D2 receptor (DRD2) small molecule antagonists, cell-based qHTS assay (AID 1963595; active means well fitted inhibition curve with a large enough effect in the signal ratio in the repeat runs, with a control signal flat; the % refers to the signal ratio). In a few lines: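 In this cell-based antagonist screen, compounds act for 10 min at room temperature before a 30 min challenge with 12 nM quinpirole and 200 nM NKH477. cAMP is quantified by HTRF competition in DRD2-HEK293 cells containing 0.1 mM Ro20-1724.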

Assay [18] is described as follows: cAMP Responsive Elements (CRE) small molecule agonists, cell-based qHTS assay (AID 1963590). In a few lines: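 Beta-lactamase reporter readout: LiveBLAzer B/G FRET substrate, 2 h at room temperature, added after 3 h compound treatment of CRE-bla HEK 293T cells at 37 C/5% CO2.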
Assay [19] concerns the target Beta-2 adrenergic receptor (Homo sapiens) (UniProt P07550). The assay can be described thus: Adrenergic beta2 receptor (ADRB2) small molecule antagonists, cell-based qHTS assay (AID 1963592). Further: series mostly up to about 92 µM; nearly all actives have a fitted effect of over 50% in size. The essentials:
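Assay format: CHO-ADRB2 cells, 18-20hr seeding at 37C/5% CO2, then compound plus 1nM isoproterenol agonist mix for 0.5hr RT. Homogeneous time-resolved fluorescence cAMP detection after 1hr, expressed as 665/615 nm ratio.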

Each structure is given as a SMILES string. Unmarked numbers belong to inactive results. Inconclusive results are not listed. Active and inactive are the calls of the source. Unless noted, the call rests on the fitted dose curve. Peptide text beside a SMILES is read from it.

Chain of D(2) dopamine receptor (Homo sapiens) (P14416 whole entry, looked up): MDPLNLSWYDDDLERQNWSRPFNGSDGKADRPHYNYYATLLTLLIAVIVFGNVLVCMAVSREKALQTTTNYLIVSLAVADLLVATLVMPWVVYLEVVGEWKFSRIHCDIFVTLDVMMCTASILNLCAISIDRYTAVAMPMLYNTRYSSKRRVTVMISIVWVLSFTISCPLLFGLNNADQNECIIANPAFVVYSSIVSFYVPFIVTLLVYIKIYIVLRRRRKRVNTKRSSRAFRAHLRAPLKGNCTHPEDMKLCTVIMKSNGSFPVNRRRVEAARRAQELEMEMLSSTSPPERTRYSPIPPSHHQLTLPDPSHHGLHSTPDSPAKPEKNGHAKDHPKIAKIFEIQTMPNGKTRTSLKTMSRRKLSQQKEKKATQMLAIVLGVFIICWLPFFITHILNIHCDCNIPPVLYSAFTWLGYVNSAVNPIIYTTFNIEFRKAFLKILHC
Chain of Beta-2 adrenergic receptor (Homo sapiens) (P07550 whole entry, looked up): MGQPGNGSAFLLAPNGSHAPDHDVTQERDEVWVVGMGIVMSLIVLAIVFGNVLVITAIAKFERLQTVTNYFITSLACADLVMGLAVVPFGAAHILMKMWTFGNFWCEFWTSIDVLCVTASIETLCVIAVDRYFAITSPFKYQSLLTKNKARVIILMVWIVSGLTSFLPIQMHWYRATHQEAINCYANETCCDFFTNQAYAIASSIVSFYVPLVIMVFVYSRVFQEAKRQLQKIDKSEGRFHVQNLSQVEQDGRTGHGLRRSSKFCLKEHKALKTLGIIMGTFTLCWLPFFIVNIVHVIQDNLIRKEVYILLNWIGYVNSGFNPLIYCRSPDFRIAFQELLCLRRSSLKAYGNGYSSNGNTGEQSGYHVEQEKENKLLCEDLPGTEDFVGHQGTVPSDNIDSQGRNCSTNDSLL

Consider `CCC(C)c1nccnc1OC` (stereo not given), for which the Potency entry in assay [1], in assay [2], in assay [5], in assay [6], in [7] and in [8] was “inactive” in each case. For the same molecule, the Potency entry in assay [9], in assay [10], in assay [11], in [12], in [13] and in assay [14] was “inactive” throughout. Also, the Potency entry in assay [15], in assay [16] and in assay [17] was “inactive” in each case. Also, the result in assay [3] and in assay [4] was inactive.
`O=C(O)CCCCCCC(=O)O`: the Potency result in [1], in [2], in assay [5], in assay [6], in assay [7] and in assay [8] was “inactive” throughout. In addition, the Potency entry in assay [9], in [11], in assay [12], in assay [13], in assay [14] and in assay [18] was “inactive” in each case. Moreover, the Potency result in [15], in assay [19], in assay [16] and in assay [17] was “inactive” each time. Further, the result in [3] and in assay [4] was inactive.
For `Cc1oc(=O)oc1COC(=O)[C@@H]1N2C(=O)[C@@H](NC(=O)[C@H](N)c3ccccc3)[C@H]2SC1(C)C`, the Potency entry in [1], in [2], in assay [5], in [6], in assay [7] and in [8] was “inactive” in each case. Moreover, the Potency entry in assay [9], in assay [10], in assay [11], in assay [12], in assay [13] and in [14] was “inactive” in each case. The Potency result in assay [15], in assay [19], in assay [16] and in assay [17] was “inactive” throughout. The outcome in assay [3] and in [4] was inactive.
Turning to `Clc1ccc2c(c1)CCc1cccnc1C2=C1CCNCC1`, the Potency in assay [1] is 29.8 µM (active). For the same molecule, the Potency entry in [2], in assay [5], in assay [6], in [7], in [8] and in assay [9] was “inactive” each time. Further, the Potency result in assay [10], in [18], in [19], in assay [16] and in [17] was “inactive” each time. Moreover, the result in assay [3] and in [4] was inactive.
As to `CC(=O)N[C@@H](CO)C(=O)N[C@@H](CC(=O)O)C(=O)N[C@@H](CCCCN)C(=O)N1CCC[C@H]1C(=O)O` (Ac-SDKP-OH), the Potency result in assay [1], in assay [2], in assay [5], in [6], in [7] and in assay [8] was “inactive” throughout. The Potency entry in assay [9], in assay [10], in assay [18], in [15], in assay [19] and in assay [16] was “inactive” in each case. Also, the Potency result in [17] was “inactive”. The result in assay [3] and in assay [4] was inactive.
As to `C=CC(C)(C)O`, the Potency result in [1], in [2], in assay [5], in assay [6], in [7] and in [9] was “inactive” in each case. Besides, the Potency entry in assay [10], in [11], in assay [12], in assay [13], in assay [14] and in assay [19] was “inactive” in each case. Also, the Potency result in [16] and in assay [17] was “inactive” throughout. In addition, the result in assay [3] and in assay [4] was inactive.
As to `CCOC(=O)C(Br)c1ccccc1` (stereo not given), the Potency entry in assay [1], in [2], in assay [5], in assay [6], in [7] and in [9] was “inactive” throughout. Moreover, the Potency entry in assay [10], in [11], in assay [12], in assay [13], in [14] and in assay [18] was “inactive” each time. Further, the Potency entry in assay [19], in assay [16] and in [17] was “inactive” throughout. In addition, the result in [3] and in assay [4] was inactive.
